# In paper PMC11062922 (Nature Chemical Biology, 2023):
# Like-named read-outs stand apart in the source and are kept apart here.
# Columns and labels:
# Set-up in all cases: species or system human, MV4-11 + K-562 + COLO205 + SK-N-BE2 + OVCAR-8
# CIT = details: read-out: apparent Kd, n = 1
# CSK = details: read-out: apparent Kd, n = 1
# EPHA1 = details: read-out: apparent Kd, n = 1
# EPHB3 = details: read-out: apparent Kd, n = 1
# FYN = details: read-out: apparent Kd, n = 1
# LYN = details: read-out: apparent Kd, n = 1
# MTOR = details: read-out: apparent Kd, n = 1
# CDC42BPG = details: read-out: apparent Kd, n = 1
# PDGFRB = details: read-out: apparent Kd; compound concentrations: 100 nM and 1000 nM (sheet 'Samples'), CATDS: 3.4568718881872497E-2; n = 1
# RIPK2 = details: read-out: apparent Kd, n = 1
# AXL = details: read-out: apparent Kd, n = 1
# ROCK1 = details: read-out: apparent Kd, n = 1
# ULK1 = details: read-out: apparent Kd, n = 1
# PRKG1 = details: read-out: apparent Kd, n = 1
# PIK3CG = details: read-out: apparent Kd, compound concentrations: 100 nM and 1000 nM (sheet 'Samples'), n = 1
# TGFBR2 = details: read-out: apparent Kd; compound concentrations:100 nM and 1000 nM (sheet 'Samples'); n = 1
# CDC42BPA = details: read-out: apparent Kd; compound concentrations: 100 nM and 1000 nM (sheet 'Samples'), CATDS: 1.08451954536147E-2; n = 1
# ULK3 = details: read-out: apparent Kd, compound concentrations: 100 nM and 1000 nM (sheet 'Samples'), n = 1
# [1] = compound concentrations:100 nM and 1000 nM (sheet 'Samples')
smiles,measurement,setting,value
Cc1ccc2c(-c3ccncc3)c(-c3ccc(F)cc3)nn2c1.Cl [GW461484A],potency estimated from few doses,CIT; [1],2.12 µM
same,potency estimated from few doses,CSK; [1],0.893 µM
same,potency estimated from few doses,EPHA1; [1],0.643 µM
same,potency estimated from few doses,EPHB3; [1],1.96 µM
same,potency estimated from few doses,FYN; [1],1.17 µM
same,potency estimated from few doses,LYN; [1],1.01 µM
same,potency estimated from few doses,MTOR; [1],0.571 µM
CCn1c(-c2nonc2N)nc2c(-c3ccccc3)ncc(OCCCN)c21.CCn1c(-c2nonc2N)nc2c(-c3ccccc3)ncc(OCCCN)c21.O=C(O)C(F)(F)F.O=C(O)C(F)(F)F [GSK260205A],potency estimated from few doses,"CDC42BPG; compound concentrations: 100 nM and 1000 nM (sheet 'Samples'), CATDS: 6.3279699360334701E-2",0.187 µM
same,potency estimated from few doses,"CIT; compound concentrations: 100 nM and 1000 nM (sheet 'Samples'), CATDS: 2.8413357389646399E-2",1.63 µM
same,potency estimated from few doses,PDGFRB,0.808 µM
Fc1ccc(-c2c(-c3ccncc3)[nH]c3cccnc23)cc1 [RO1153853-000],potency estimated from few doses,"CIT; compound concentrations: 100 nM and 1000 nM (sheet 'Samples'), CATDS: 4.9233992215081297E-2",1.75 µM
same,potency estimated from few doses,"RIPK2; compound concentrations: 100 nM and 1000 nM (sheet 'Samples'), CATDS: 7.5197956220231496E-2",0.498 µM
Cl.Cl.NCC(C(=O)Nc1cc(Br)c(-c2ccnc3[nH]ccc23)s1)c1ccccc1.NCC(C(=O)Nc1cc(Br)c(-c2ccnc3[nH]ccc23)s1)c1ccccc1 (stereo not drawn) [GSK1269851A],potency estimated from few doses,AXL; [1],1.61 µM
same,potency estimated from few doses,CSK; [1],0.674 µM
same,potency estimated from few doses,EPHA1; [1],0.516 µM
same,potency estimated from few doses,EPHB3; [1],1.18 µM
same,potency estimated from few doses,FYN; [1],0.68 µM
same,potency estimated from few doses,LYN; [1],0.586 µM
same,potency estimated from few doses,ROCK1; [1],0.894 µM
same,potency estimated from few doses,ULK1; [1],0.705 µM
NCCNS(=O)(=O)c1ccc(-c2ccnc3[nH]ccc23)cc1 [GSK977617A],potency estimated from few doses,AXL; [1],1.33 µM
same,potency estimated from few doses,CDC42BPG; [1],0.442 µM
same,potency estimated from few doses,CSK; [1],0.757 µM
same,potency estimated from few doses,EPHA1; [1],0.723 µM
same,potency estimated from few doses,EPHB3; [1],1.78 µM
same,potency estimated from few doses,FYN; [1],1.01 µM
same,potency estimated from few doses,LYN; [1],0.936 µM
same,potency estimated from few doses,PRKG1; [1],0.621 µM
same,potency estimated from few doses,RIPK2; [1],0.974 µM
same,potency estimated from few doses,ULK1; [1],0.718 µM
CONC1=NC(=O)/C(=C/c2ccc3ncccc3c2)S1 [RO4613269-000],potency estimated from few doses,PIK3CG; CATDS: 0.172527207279461,0.606 µM
Cc1cccc(-c2nc(Nc3ccncc3)c3sccc3n2)n1 [GW869641X],potency estimated from few doses,CIT; [1],1.1 µM
same,potency estimated from few doses,RIPK2; [1],0.722 µM
same,potency estimated from few doses,TGFBR2,0.363 µM
Clc1cc(Cl)cc(Nc2ccnc(Nc3cc(Cl)cc(Cl)c3)n2)c1 [GSK175726A],potency estimated from few doses,"AXL; compound concentrations: 100 nM and 1000 nM (sheet 'Samples'), CATDS: 8.4752300032334103E-3",1.71 µM
same,potency estimated from few doses,"CSK; compound concentrations: 100 nM and 1000 nM (sheet 'Samples'), CATDS: 1.17668577174877E-2",0.462 µM
same,potency estimated from few doses,"EPHA1; compound concentrations: 100 nM and 1000 nM (sheet 'Samples'), CATDS: 1.41379738320296E-2",0.28 µM
same,potency estimated from few doses,"EPHB3; compound concentrations: 100 nM and 1000 nM (sheet 'Samples'), CATDS: 8.8361902766531698E-3",1.37 µM
same,potency estimated from few doses,"FYN; compound concentrations: 100 nM and 1000 nM (sheet 'Samples'), CATDS: 1.87889991520305E-2",0.15 µM
same,potency estimated from few doses,"LYN; compound concentrations: 100 nM and 1000 nM (sheet 'Samples'), CATDS: 1.7701594212269099E-2",0.169 µM
same,potency estimated from few doses,"MTOR; compound concentrations: 100 nM and 1000 nM (sheet 'Samples'), CATDS: 1.7554405068834999E-2",0.172 µM
same,potency estimated from few doses,"RIPK2; compound concentrations: 100 nM and 1000 nM (sheet 'Samples'), CATDS: 1.18071418274956E-2",0.457 µM
same,potency estimated from few doses,"ULK1; compound concentrations: 100 nM and 1000 nM (sheet 'Samples'), CATDS: 8.5136949732422407E-3",1.67 µM
CN(c1ccc(NC(=O)Nc2cccc(Cl)c2)cc1)c1ccnc(N)n1.Cl [GW830707A],potency estimated from few doses,CDC42BPA,1.27 µM
same,potency estimated from few doses,"CDC42BPG; compound concentrations: 100 nM and 1000 nM (sheet 'Samples'), CATDS: 2.2022337119778398E-2",0.0409 µM
same,potency estimated from few doses,"MTOR; compound concentrations: 100 nM and 1000 nM (sheet 'Samples'), CATDS: 2.8595787466671799E-2",0.0226 µM
same,potency estimated from few doses,"PRKG1; compound concentrations: 100 nM and 1000 nM (sheet 'Samples'), CATDS: 9.7555331639362503E-2",0.00328 µM
same,potency estimated from few doses,"ROCK1; compound concentrations: 100 nM and 1000 nM (sheet 'Samples'), CATDS: 3.6596827517009503E-2",0.0142 µM
CCn1c(-c2nonc2N)nc2c(C#CCN)ncc(OCCCN)c21.O=C(O)C(F)(F)F [GSK561866B],potency estimated from few doses,"ROCK1; compound concentrations: 100 nM and 1000 nM (sheet 'Samples'), CATDS: 8.4465602866789904E-2",1.01 µM
CC(C)N1CCC(n2cnc(-c3ccc(F)cc3)c2-c2ccnc(N)n2)CC1 [SB-223132],potency estimated from few doses,CIT; [1],0.886 µM
same,potency estimated from few doses,CSK; [1],0.898 µM
same,potency estimated from few doses,EPHB3; [1],1.41 µM
same,potency estimated from few doses,RIPK2; [1],0.559 µM
O=C1N=C(NCCc2ccc(Cl)cc2)S/C1=C\c1ccc2ncccc2c1 [RO4498479-000],potency estimated from few doses,"AXL; compound concentrations: 100 nM and 1000 nM (sheet 'Samples'), CATDS: 1.04698651204191E-2",0.5 µM
same,potency estimated from few doses,"CSK; compound concentrations: 100 nM and 1000 nM (sheet 'Samples'), CATDS: 1.24616497834408E-2",0.349 µM
same,potency estimated from few doses,"EPHA1; compound concentrations: 100 nM and 1000 nM (sheet 'Samples'), CATDS: 1.45728088711572E-2",0.262 µM
same,potency estimated from few doses,"EPHB3; compound concentrations: 100 nM and 1000 nM (sheet 'Samples'), CATDS: 7.7760925850710602E-3",1.11 µM
same,potency estimated from few doses,"FYN; compound concentrations: 100 nM and 1000 nM (sheet 'Samples'), CATDS: 1.0262385049400099E-2",0.523 µM
same,potency estimated from few doses,"LYN; compound concentrations: 100 nM and 1000 nM (sheet 'Samples'), CATDS: 9.5944426584782493E-3",0.613 µM
same,potency estimated from few doses,PIK3CG; CATDS: 8.5012457956318496E-3,0.843 µM
same,potency estimated from few doses,"RIPK2; compound concentrations: 100 nM and 1000 nM (sheet 'Samples'), CATDS: 1.0901360132345101E-2",0.458 µM
same,potency estimated from few doses,"ULK1; compound concentrations: 100 nM and 1000 nM (sheet 'Samples'), CATDS: 1.00048929217101E-2",0.555 µM
same,potency estimated from few doses,ULK3; CATDS: 8.2720873677068606E-3,0.913 µM
CCn1c(-c2nonc2N)nc2c(C#CC(C)(C)O)nc(OCCNC)cc21.Cl [GSK949675A],potency estimated from few doses,PRKG1; [1],1.37 µM
CN(c1ccc(NC(=O)N2CCN(CCCN3CCOCC3)CC2)cc1)c1ccnc(Nc2ccc(CS(C)(=O)=O)cc2)n1.Cl [GW830899A],potency estimated from few doses,ULK3; CATDS: 2.3659630965279298E-2,1.01 µM
CCn1c(-c2nonc2N)nc2c(C#CC(C)(C)O)nc(OC[C@@H](N)c3ccccc3)cc21 [GSK938890A],potency estimated from few doses,"PRKG1; compound concentrations: 100 nM and 1000 nM (sheet 'Samples'), CATDS: 5.6529109044468798E-2",0.866 µM
